High-throughput results (PubChem BioAssay)
Pf Dd2 growth: qHTS Primary assay for Inhibitors of Plasmodium falciparum Dd2 growth in vitro; P. falciparum Dd2 growth, SYBR Green, 72 h; AID 1347417, 2020; Potency, µM (highest dose often 28.9 µM), inactives show at the top dose activity, negative = inhibition, hits mostly inhibitors; 4.3% of 120,000 active; active = well fitted inhibition curve with a large enough effect;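 note: plate controls were DMSO vehicle for no effect and reference drug for full effect; nearly all actives have a fitted effect of over 65% in size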
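Readout: SYBR Green fluorescence, 485 nm excitation, 535 nm emission, after ~16 h lysis at 37C. Before that, Dd2-infected red cells (2.5% hematocrit) grew 72 h with compound, 29 uM top final concentration.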
Numbers without * were called inactive; ! = a repeat was not active; [ ] = dose if it differs, or a comment. This excerpt belongs to a sample that is enriched for hits. Potency is the fitted concentration of half-maximal effect.

How did CN1CCN(c2cc(=O)c3ccnc(-c4ccnn4C)c3o2)CC1 do in these assays?
Pf Dd2 growth: -18%[44.1 µM]

What do the screens show for `CC(C)N1C(=O)C2(CCCC2)C1C(=O)N1CCN(C2CCCCC2)CC1` (configuration not stated)?
Pf Dd2 growth: 10µM*

How did COc1ccc(-c2c(C)c3ccc(O)c(CN4CCC(C)CC4)c3oc2=O)cc1OC do in these assays?
Pf Dd2 growth: 10µM*

What do the screens show for `Cc1noc(C)c1-c1cc2cc(C(C)C)oc2c(-c2c(C)noc2C)n1`?
Pf Dd2 growth: -21%[44.1 µM]

What do the screens show for `COc1ccc2nc([C@H]3CCN(C4CCN(C(C)=O)CC4)C3)[nH]c2c1`?
Pf Dd2 growth: inactive

How did CC(=O)N1CCC(NC2(Cc3cc(CN4CCOCC4)on3)COC2)CC1 do in these assays?
Pf Dd2 growth: 19%[44.1 µM]

Results for COc1cc(=O)n2c(c1C(=O)Nc1cccc(C)c1C)CCCC2 ?
Pf Dd2 growth: 27%

Results for O=C(c1ccccc1)N1CCN(C(=O)c2nnn3c2COC(c2ccccc2)C3)CC1 (configuration not stated) ?
Pf Dd2 growth: inactive

Results for COC[C@H]1C[C@@H](NC(=O)c2ccc(OC)cc2)[C@H](O)[C@@H]1O ?
Pf Dd2 growth: 7%[44.1 µM]

Results for Cc1ccccc1Nc1c(-c2ccc(Br)cc2O)nc2sccn12 ?
Pf Dd2 growth: 2.5µM*

Results for COc1cccc(-n2cc(CN(C)c3ncncn3)cn2)c1 ?
Pf Dd2 growth: 0%

What do the screens show for `CCOc1ccc(CN2CCC(N(C(=O)CC)C3CCOCC3)CC2)cc1`?
Pf Dd2 growth: inactive

What do the screens show for `Cc1ccccc1OCc1ccc(-c2nc(C#N)c(NCc3cccnc3)o2)o1`?
Pf Dd2 growth: -24%

How did COCCC1(N(C)C)CCN(C(=O)c2ccnn2C)CC1 do in these assays?
Pf Dd2 growth: 5%

How did O=C(O)Cn1c(-c2cccs2)cc2cc(Cl)ccc21 do in these assays?
Pf Dd2 growth: -15%

What do the screens show for `Cc1c(-c2ccc(F)cc2)[nH]c2ccc(CNC(=O)CN3CCOC3=O)cc12`?
Pf Dd2 growth: -14%

Results for Oc1ccc(-c2nc(C3CC3)nc3c2CN(Cc2ccsc2)CC3)cc1 ?
Pf Dd2 growth: 7.1µM*

Results for CC(C)NS(=O)(=O)c1cc(C(=O)O)cc(-n2cccn2)c1 ?
Pf Dd2 growth: -13%

What do the screens show for `COCCN1CCCC1c1nc(C2CN(C(=O)c3ncccc3C)C2)no1` (configuration not stated)?
Pf Dd2 growth: inactive

What do the screens show for `COc1cccc(-n2c(-c3ccccc3F)nc3c(cnn3-c3ccc(C)cc3)c2=O)c1`?
Pf Dd2 growth: 8.9µM*

How did CC(C)(O)CCc1cccc(C(=O)N[C@H]2CCC[C@H]2C(N)=O)c1 do in these assays?
Pf Dd2 growth: -7%

What do the screens show for `O=C(NC(C(=O)N1CCCCC1)C1CCN(C(=O)c2ccccc2)CC1)c1ccccc1Cl` (configuration not stated)?
Pf Dd2 growth: inactive

What do the screens show for `COc1cc(CCC(=O)N2CCc3n[nH]c(=O)n3CC2)on1`?
Pf Dd2 growth: inactive

Results for Cc1noc([C@H]2CCN(C(=O)NCc3ccccc3)C[C@H]2NC(=O)C2CC2)n1 ?
Pf Dd2 growth: inactive[5.79 µM]

Results for COCc1cc(C[C@@H]2C[C@H](NC3CCC3)C2(C)C)no1 ?
Pf Dd2 growth: inactive

How did O=C(NC1CCCCC1)N1CCC(c2noc(-c3cnccn3)n2)C1 (configuration not stated) do in these assays?
Pf Dd2 growth: 1%[5.79 µM]

What do the screens show for `Cc1ccc(-c2cccc(CN3CCCC(c4nc5ccc(F)cc5c(=O)[nH]4)C3)c2)c(C)c1` (configuration not stated)?
Pf Dd2 growth: 13µM*!

How did CN(C)C(=O)N1CCC2(CC1)CN(C(=O)c1ccnc(N)c1)Cc1ccccc1O2 do in these assays?
Pf Dd2 growth: -8%

What do the screens show for `CCOc1ccccc1CN1CCC2(CCN(C(C)=O)CC2)Oc2ccccc21`?
Pf Dd2 growth: -27%

Results for N#Cc1ccc2nc([C@H]3CCN(Cc4ccccc4)C3)[nH]c2c1 ?
Pf Dd2 growth: -15%[44.1 µM]

Results for C=CC[C@@H]1CC=C[C@@H](C)N1C(=O)c1cc(OC)ccc1OC1CCN(C(=O)C2CC2)CC1 ?
Pf Dd2 growth: -16%

What do the screens show for `COc1ncccc1CN1CCC2(CC1)OC(=O)N(Cc1ccccc1C#N)C2(C)c1ccccc1` (configuration not stated)?
Pf Dd2 growth: 4.5µM*

How did O=C(NC1CCCN(c2cc(-c3ccc(F)cc3)[nH]n2)C1)c1cc2ccccc2[nH]1 (configuration not stated) do in these assays?
Pf Dd2 growth: -20%

Results for Cc1ncccc1C(=O)N1CCC(c2noc(-c3ccccn3)n2)C1 (configuration not stated) ?
Pf Dd2 growth: inactive[5.79 µM]

How did O=C(NCc1ccc(F)cc1)c1ccc2c(c1)N(Cc1ccc(F)cc1Cl)C(=O)CS2 do in these assays?
Pf Dd2 growth: inactive

What do the screens show for `N#Cc1cccc(CN2CCCC(c3nc(-c4cccnc4)no3)CCNC(=O)CC2)c1` (configuration not stated)?
Pf Dd2 growth: 5µM*

What do the screens show for `Cn1nc(C2CCCN(C(=O)C3CCOCC3)C2)n(C2CCCC2)c1=O` (configuration not stated)?
Pf Dd2 growth: 39%

What do the screens show for `COc1cccc(OCc2cc(C(=O)N3CCCCC3c3cccnc3)n[nH]2)c1` (configuration not stated)?
Pf Dd2 growth: inactive

How did O=S(=O)(c1ccc(Br)cc1)N1CCC(n2cnnc2C2CC2)CC1 do in these assays?
Pf Dd2 growth: 0%

How did COc1ccc(NC(=O)c2c(NCc3cccs3)sc3c2CCCC3)cc1 do in these assays?
Pf Dd2 growth: 7.9µM*

Results for CCOCCn1cc(C2CCN(S(=O)(=O)c3ccc(Cl)cc3Cl)CC2)c2ccccc21 ?
Pf Dd2 growth: -9%

How did Cc1ccc(/C=C/c2onc(C)c2S(=O)(=O)N2CCC(C(=O)Nc3ccc(OC(F)(F)F)cc3)CC2)cc1 do in these assays?
Pf Dd2 growth: 62%

What do the screens show for `Cc1cccc(CC(=O)N2CCC(Nc3cccn4ncnc34)CC2)c1`?
Pf Dd2 growth: 11µM*

Results for CCCCN1C(=O)c2[nH]nc(-c3ccccc3O)c2C1c1ccc(C(C)(C)C)cc1 (configuration not stated) ?
Pf Dd2 growth: 2.8µM*

Results for O=C(CSc1nc2cc(C(=O)NC3CCCC3)ccc2c(=O)n1CC1CCCO1)c1ccc(F)cc1 (configuration not stated) ?
Pf Dd2 growth: -26%

How did Cn1cc(C(=O)NCCc2noc(-c3ccncc3)n2)cn1 do in these assays?
Pf Dd2 growth: 0%

Results for COCCNC(=O)CCCN1C(=O)COc2ccc(C(=O)COc3ccc(C(C)(C)C)cc3)cc21 ?
Pf Dd2 growth: -5%

What do the screens show for `O=C(c1nccc2ccccc12)N1CCC2(CC1)CC(O)CCO2` (configuration not stated)?
Pf Dd2 growth: -12%

What do the screens show for `OCC1(Cc2ccccc2)CCN(Cc2ccccc2-c2ccco2)CC1`?
Pf Dd2 growth: 8.9µM*

What do the screens show for `COc1ccccc1CNC(=O)C(C)C1CCOCC1` (configuration not stated)?
Pf Dd2 growth: 16%

How did O=C1N(C2CCN(S(=O)(=O)c3cnc[nH]3)CC2)C(c2ccncc2)C12CCCCC2 (configuration not stated) do in these assays?
Pf Dd2 growth: -4%

How did COc1ccc(-c2nn(-c3ccccc3)cc2CN2CCC(CO)CC2)c(F)c1 do in these assays?
Pf Dd2 growth: inactive

How did CC1(C)C(=O)N(Cc2ccccc2F)[C@H]2CN(Cc3cccnc3)C[C@@H]2[S+]1(=O)[O-] do in these assays?
Pf Dd2 growth: 21%[44.1 µM]

How did Cc1noc(C)c1-c1cc2cc(C(C)C)oc2c(NC2CCN(C)CC2)n1 do in these assays?
Pf Dd2 growth: 10µM*

What do the screens show for `CCOc1cc2c(cc1OCC)C(CC(=O)OC)N(C(=O)Nc1cc(C)cc(C)c1)CC2` (configuration not stated)?
Pf Dd2 growth: 20%
